# Screening data as filed in PubChem.
# CHRM1 antagonist = human M1 muscarinic receptor antagonists, primary screen, CHO-K1 cells, Fluo-8 calcium fluorescence, 1536-well; actives 1.3% (n = 360,000); Muscarinic acetylcholine receptor M1 (Homo sapiens), P11229; AID 588852, 2011; CHO-K1 hM1, ACh EC80 antagonist; inhibition, % at 3 µM;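 active = percent inhibition above its own plate's cutoff, namely the mean of that plate's compound wells plus 3 SD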;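 note: peak over basal fluorescence ratio during 140 s after agonist addition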
# Target sequence (P11229 whole entry, looked up): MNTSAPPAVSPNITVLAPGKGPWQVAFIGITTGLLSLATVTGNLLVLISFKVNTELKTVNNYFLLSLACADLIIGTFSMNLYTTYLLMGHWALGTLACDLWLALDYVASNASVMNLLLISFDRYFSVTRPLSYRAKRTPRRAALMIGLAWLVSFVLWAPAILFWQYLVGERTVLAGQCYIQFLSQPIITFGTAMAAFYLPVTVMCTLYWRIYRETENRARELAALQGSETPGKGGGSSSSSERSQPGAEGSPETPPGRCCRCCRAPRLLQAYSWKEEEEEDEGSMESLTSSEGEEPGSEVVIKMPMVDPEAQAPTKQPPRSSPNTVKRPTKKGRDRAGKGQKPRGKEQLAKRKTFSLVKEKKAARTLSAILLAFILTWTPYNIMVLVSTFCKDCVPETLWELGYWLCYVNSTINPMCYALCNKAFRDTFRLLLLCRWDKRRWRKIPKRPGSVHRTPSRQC
# M1 PAM parental = nonselective calcium activators in parental CHO-K1 cells, primary screen, counter-screen for M1 PAM project, cell-based, Fluo-8 calcium fluorescence, full deck, 1536-well | ATP EC20; 0% at ATP EC20, 100% at ATP max | activation, % at 3 µM | actives 0.02% (n = 360,000);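 active = activation above the run cutoff, the mean activation of all test compounds plus 3 SD, cut at about 40% in these data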;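 note: peak over basal fluorescence ratio in a 140 s read after ATP addition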
# CHO-K1 Ca ag = counter-screen for M1 agonists: effect in parental CHO-K1 cells; Fluo-8 calcium fluorescence; scaled to maximal ATP response, vehicle zero; activation, % at 3 µM; actives 0.48% (n = 360,000); in the data active = activation above about 15%;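 note: untransfected CHO-K1 host cells lacking M1 receptor as counterscreen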
# CHO-K1 Ca antag = nonselective inhibitor or artifact in parental CHO-K1 cells; inhibition, % at 3 µM; ATP-induced calcium, Fluo-8 fluorescence; AID 602250; actives 0.6% (n = 360,000);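 active = inhibition above a per-plate cutoff, the plate's mean sample inhibition plus 3 SD, cut at about 24% in these data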
# M1 ag = human M1 muscarinic receptor agonists, primary screen, Fluo-8 calcium fluorescence, CHO-K1 cells, HTS | CHO-K1 hM1, agonist mode; 0% DMSO, 100% acetylcholine EC100 | activation, % at 3 µM | Muscarinic acetylcholine receptor M1 (Homo sapiens), P11229 | AID 588814, 2011 | actives 0.33% (n = 360,000);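 active = activation above the run's mean compound activation plus 3 SD, cut at about 16% in these data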;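 note: peak over basal fluorescence ratio within a 140 s kinetic read after compound addition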
# M1 PAM = human M1 muscarinic receptor positive allosteric modulators, primary screen, CHO-K1 cells, Fluo-8 calcium fluorescence, 1536-well. Muscarinic acetylcholine receptor M1 (Homo sapiens), P11229. CHO-K1 hM1, ACh EC20; 0% = ACh EC20, 100% = maximal ACh. activation, % at 3 µM. actives 0.088% (n = 360,000). AID 588819, 2011; in the data active = activation above about 19%, passing the limit was not always enough
# Numbers stand for hits; n = inactive; x = no result shown. Only some compounds are listed: those with a hit (about 2.3% of all), similar ones and a draw of the others.
SMILES,CHRM1 antagonist,M1 PAM parental,CHO-K1 Ca ag,CHO-K1 Ca antag,M1 ag,M1 PAM
Cc1ccccc1C(=O)NNC1CC(=O)N(c2ccc3c(c2)OCCO3)C1=O (stereo unspecified),n,n,n,27.6,n,n
O=C(CN1C(=O)c2cccnc2Oc2ccc(Cl)cc21)NCCCc1ccccc1,30,n,n,n,n,n
c1ccc2c(c1)OC(CCCN1CCCCC1)c1ccccc1S2 (stereo unspecified),46,n,n,n,n,n
CCc1nc(Cl)c(C#N)c2c1CCCC2,n,n,n,n,n,n
S=C(NCCCCN(Cc1ccc(Cl)cc1)c1ccc(Br)cn1)NCCCc1cnc[nH]1,n,n,n,n,n,n
O=C(O)CCC(=O)N1c2ccccc2NC2=C(C(=O)CC(c3ccc(F)cc3)C2)C1c1ccc([N+](=O)[O-])o1 (stereo unspecified),n,n,n,24.7,n,n
Cc1cccc(C)c1OCC(O)Cn1ccnc1C (stereo unspecified),n,n,n,26,n,n
Fc1ccc(-n2cc(-c3ccccc3)c3c(N4CCOCC4)ncnc32)cc1,33.2,n,n,n,n,n
Cc1sc2ncnc(N3CCN(CCOc4ccc(Cl)cc4)CC3)c2c1C,43,n,n,n,n,n
COc1ccc(N2CCN(C(=O)CSc3nnc4n3C(C)(C)Cc3ccccc3-4)CC2)cc1,n,n,n,n,n,n
COC(=O)CCCCCCCCC(O)C[N+]1(C)CCOCC1 (stereo unspecified),n,n,n,n,n,n
COc1ccc(-n2nc(C(=O)NCC(=O)Nc3cccc(NC(C)=O)c3)c3ccccc3c2=O)cc1,n,n,n,n,n,n
Cc1cc(C)nc(NS(=O)(=O)c2ccc(NC(=O)Cc3ccccc3)cc2)n1,n,n,n,24,n,n
CCOc1cccc(-c2c(C(=O)N/N=C/c3cccs3)nnn2-c2nonc2N)c1,n,n,25,n,20,n
CCN(CC)S(=O)(=O)c1ccc(C)c(NC(=O)CNc2cccc(S(=O)(=O)N3CCOCC3)c2)c1,n,n,n,n,n,n
COC(=O)c1[nH]c2ccc(C)cc2c1NC(=O)CCN1CCN(Cc2ccc3c(c2)OCO3)CC1,61,n,n,n,n,n
COc1cccc(CN2CCN(C(=O)c3ccc(-c4ccccc4)cc3)CC2)c1OC,n,n,16,n,n,n
O=c1[nH]c2cc(F)ccc2c2ccc(F)cc12,n,n,n,n,n,n
CC(OC(=O)CC1CC2CCC1C2)C(=O)Nc1ccc(N2CCOCC2)cc1 (stereo unspecified),n,n,n,n,n,n
CCC(=O)N1CCC1(C)C(=O)Nc1ccccc1 (stereo unspecified),n,n,n,n,n,n
Cc1ccc(C)[n+](CC(=O)c2ccc(-c3ccccc3)cc2)c1,44,n,n,n,n,n
CC[N+](C)(CC)CCOC(=O)C1c2ccccc2Oc2ccccc21,97.1,n,n,n,n,n
O=C(NCCCN1CCC(Cc2ccccc2)CC1)C1CC(=O)N(C2CCCC2)C1 (stereo unspecified),33,n,n,n,n,n
CCOC(=O)C1(C)CCN1C(=O)c1c(F)cccc1F (stereo unspecified),n,n,n,n,n,n
O=[N+]([O-])c1ccc(C(=S)N2CCCC2)cc1,n,n,n,n,n,n
SMILES,CHRM1 antagonist,M1 PAM parental,CHO-K1 Ca ag,CHO-K1 Ca antag,M1 ag,M1 PAM
O=C(/C=C/c1cccs1)Nc1cccc(NC(=O)/C=C/c2cccs2)n1,46.7,n,n,n,n,n
CCOC(=O)N1CCN(C(=O)C[C@@H]2C[C@@]3(C(=O)OC)CCCCC=C3N(Cc3cccc4ccccc34)C2=O)CC1,x,n,n,n,x,x
N#Cc1ccccc1S(=O)(=O)N1CCN(C(=O)[C@@H]2CCCN2C(=O)c2cccs2)CC1,33.4,n,n,n,n,n
CCCCOc1ccc(C(O)(CCC)CCN2CCOCC2)cc1 (stereo unspecified),n,n,n,n,n,n
CCOc1ccc(-c2cc(C(=O)Nc3cc(OC)c(OC)c(OC)c3)[nH]n2)c(C)c1,n,n,n,n,n,n
COc1cc2c(cc1NC(=O)C(C)OC(=O)C1CC(=O)N(Cc3ccco3)C1)oc1ccccc12 (stereo unspecified),n,n,n,29,n,n
Cn1c(N)c(C(=O)CSc2nc(C3CC3)n(-c3ccccc3)n2)c(=O)n(C)c1=O,n,n,n,n,22,n
COCCCNC(=O)C1c2ccccc2Oc2ccccc21,n,n,n,n,n,n
CC(C)=CCc1cc(-c2oc3cc(O)cc(O)c3c(=O)c2O)ccc1O,n,n,n,n,n,n
Cc1ccc(S(=O)(=O)N2CCN(C(=O)C3CCN(c4ncnc5sc(C)c(C)c45)CC3)CC2)c(C)c1,n,n,n,n,n,29
COc1ccc(/C=N/NC(=O)c2nnn(-c3nonc3N)c2-c2cccc(OC)c2)cc1,n,n,n,n,38,n
Cc1onc(-c2ccccc2)c1C(=O)Nc1ncc([N+](=O)[O-])s1,n,n,16,n,n,n
NC(=O)COC(=O)C1c2ccccc2Oc2ccccc21,n,n,n,n,n,n
COc1cc(C)c(Cl)cc1S(=O)(=O)NCCCN1CCOCC1,n,n,n,n,n,n
CCO[C@H]1OC(C(=O)NCc2ccccc2)=C[C@@H](c2ccc3c(c2)OCO3)[C@@H]1CCCO,n,n,n,n,18,n
CC(=O)Nc1ccc(S(=O)(=O)N2CCN(c3cc(C)ccc3C)CC2)cc1,n,n,n,n,n,n
CCOC(=O)NN1C(=O)c2ccccc2NC1c1ccc(N(C)C)cc1 (stereo unspecified),n,n,n,n,17,n
Cc1csc(NC(=O)C2(C)CCN2C(=O)C(C)C)c1C#N (stereo unspecified),n,n,n,n,n,n
CN(C)C(CNc1ncnc2sccc12)c1ccccc1 (stereo unspecified),47,n,n,n,n,n
CCCCN1C(=O)C(CC(=O)NC2CCCCC2)CC(C(=O)N(C)C)=C1C (stereo unspecified),n,n,n,n,n,n
COc1ccc(N=C2SCC(=O)N2CCc2ccc(OC)c(OC)c2)cc1,n,n,n,n,n,n
CN1/C(=C/c2cccc[n+]2CCO)Sc2ccccc21,n,n,n,n,n,n
